This is a sample that favours compounds with a hit; in the whole collection about 17% have one here.
TDP1 cell CPT – DT40-hTDP1 cell growth loss with CPT. chicken DT40 Tdp1-/-;hTDP1 cells + 20 nM CPT, ATP luminescence, 48 h. Potency, µM (titrated, usually from 46.2 µM), hits mostly inhibitors. 420,000 compounds, 12% hits. AID 686979; further: nearly all actives have a fitted effect of over 55% in size
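Cell growth measured by CellTiter-Glo luminescence after a minimum 48 h, 37 C compound exposure with 20 nM CPT in Tdp1-knockout DT40 cells stably expressing hTDP1, seeded 400/well; qHTS titration format.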
ClpP mod – qHTS Assay for Activators of ClpP; 340,000 compounds, 1.9% hits; purified B. subtilis ClpP, FRET peptide cleavage, 20 min; Potency, µM (series often up to 57.5 µM); active means well fitted falling curve with a large enough effect; inconclusive means small, poorly fitted or top-dose-only effect; inactive means no such curve, though single readings can be large or run the other way; further: the source files actives as falling curves though it sought activators and does not explain the sign; nearly all actives have a fitted effect of over 65% in size
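ClpP 10 microg/mL final, pH 8 Tris/KCl buffer with BSA, glycerol, Tween-20; compound pinned in; FRET-FV substrate; RT 20 min; Ex320/Em430; ΔFRET vs ADEP 5.8 microM, DMSO, no enzyme.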
DT40 TDP1 no CPT – qHTS for Inhibitors of human tyrosyl-DNA phosphodiesterase 1 (TDP1): qHTS in cells in absence of CPT; 420,000 compounds, 15% hits; DT40 Tdp1-/- hTDP1 cells, no CPT, ATP luminescence, 48 h; Potency, µM (titrated, usually from 46.2 µM), usual class: inhibitors; further: nearly all actives have a fitted effect of over 55% in size
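Readout: luminescence from CellTiter-Glo after 30 min in the dark at RT. Cells: DT40 Tdp1-/- with stable hTDP1, 400/well. Exposure: compounds alone, ≥48 hr, 37 °C.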
TDP1 block – TDP1 (human) enzyme inhibition. Q9NUW8. recombinant TDP1, AlphaScreen DNA substrate cleavage. Potency, µM (doses to about 130 µM), most hits filed as inhibitors. 350,000 compounds, 0.28% hits. AID 485290; further: nearly all actives have a fitted effect of over 40% in size
Target sequence (Q9NUW8 whole entry, looked up): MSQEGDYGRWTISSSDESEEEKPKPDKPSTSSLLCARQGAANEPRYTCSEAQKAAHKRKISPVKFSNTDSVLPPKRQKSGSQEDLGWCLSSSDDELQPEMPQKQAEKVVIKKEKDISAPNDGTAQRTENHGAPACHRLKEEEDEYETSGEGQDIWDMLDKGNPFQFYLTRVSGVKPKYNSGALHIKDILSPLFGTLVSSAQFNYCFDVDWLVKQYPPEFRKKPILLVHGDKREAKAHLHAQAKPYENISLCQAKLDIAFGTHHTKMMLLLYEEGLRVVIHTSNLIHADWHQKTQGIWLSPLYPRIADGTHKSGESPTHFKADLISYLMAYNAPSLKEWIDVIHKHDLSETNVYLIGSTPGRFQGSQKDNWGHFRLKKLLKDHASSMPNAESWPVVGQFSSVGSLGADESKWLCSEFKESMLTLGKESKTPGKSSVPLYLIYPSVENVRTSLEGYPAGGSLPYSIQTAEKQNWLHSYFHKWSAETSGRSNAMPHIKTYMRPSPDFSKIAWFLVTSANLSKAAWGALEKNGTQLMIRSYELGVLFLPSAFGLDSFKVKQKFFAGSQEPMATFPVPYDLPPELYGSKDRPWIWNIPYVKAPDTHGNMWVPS
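AlphaScreen read-out: signal falls as enzyme removes the 3' tyrosine-FITC from a 5'-biotinylated DNA oligo (15 nM, 5 min, RT). Enzyme was E. coli-made recombinant Tdp1 at 1 nM, exposed to compound for 15 min beforehand; beads 10 ug/ml, 10 min.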
Numbers stand for hits; 0 = inactive; ? = inconclusive; - = no result given; [ ] = dose if it differs, or a comment. Unless noted, the call rests on the fitted dose curve; in most records, active means well fitted curve in the direction sought with a large enough effect; inconclusive means small, poorly fitted or top-dose-only effect, or another doubt; inactive means no such curve, though single readings can be large; an effect the other way counts as inactive or inconclusive.

SMILES	TDP1 cell CPT	ClpP mod	DT40 TDP1 no CPT	TDP1 block
COc1ccccc1NC(=O)CSc1ccc(-c2ccc(-n3cccn3)cc2)nn1	?	0	18.4µM	0
CCOC(=O)C1CCN(C2=C(NS(=O)(=O)c3ccc(Cl)cc3)C(=O)c3ccccc3C2=O)CC1	0	-	?	-
COc1ccc(NS(=O)(=O)c2ccc(Cl)c(NC(=O)c3cccnc3Cl)c2)cc1	?	0	16µM	0
COC(=O)C[C@H]1C=C[C@H](NC(=O)c2ccccn2)[C@@H](CO)O1	0	0	0	-
O=C(O)c1ccc(CNC(=O)c2ccccc2NC(=O)c2ccc([N+](=O)[O-])cc2)cc1	0	-	0	0
COc1ccc2c(c1)C=C/C2=C/c1ccc(N(C)C)cc1	?	0	?	-
Cn1c2ccccc2c2c(C(=O)NCCCN3CCCC3=O)cn(C3CCCCC3)c(=O)c21	0	14µM	?	0
COc1ccc(C(CNC(=O)c2cc(SC)ccc2Cl)N(C)C)cc1 (centres undefined)	?	0	0	0
Cc1c(C(=O)N2CCCCC2)c(S(=O)(=O)NCCc2ccc(Cl)cc2)c(C)n1C	?	0	21µM	0
COc1ccc(C(=O)CN2C3=NCCCN3c3ccccc32)cc1OC	20.6µM	0	16.4µM	0
OC(COc1ccc2c(c1)CCC2)Cn1cnc2ccccc21 (centres undefined)	10µM	0	18µM	0
Cc1nc(NC(=O)c2c(-c3ccccc3Cl)noc2C)sc1C	16.4µM	0	?	0
CCN1C(=O)[C@H]2[C@@H](c3ccc(C)cc3)N3C(=O)N(c4ccccc4)C(=O)[C@@]3(Cc3ccc(Cl)cc3)[C@H]2C1=O	?	0	?	-
COc1ccc(NC(=O)Cn2c(=O)n(-c3ccc(OC)cc3)c(=O)c3ccc(C(=O)NCc4ccc(C)cc4)cc32)cc1	?	0	0	0
CCc1ccccc1NC(=O)C1CCCN(c2nnc(-n3c(C)ccc3C)s2)C1 (centres undefined)	21µM	0	21µM	0
CCn1c(-c2ccccc2F)nc2cc(C(=O)NC(c3ccccn3)C(F)(F)F)cc(NC(C)=O)c21 (centres undefined)	0[9.04 µM]	-	0	-
CCOC(=O)c1ccc(S(=O)(=O)NCCN(CC)CC)cc1	?	-	?	0
CCOCCOC(=O)c1[nH]c2c(c1C)C(=O)CC(c1ccc(N(C)C)cc1)C2 (centres undefined)	23.1µM	0	?	0
O=C(/C=C/C=C/c1ccccc1)CC1(O)C(=O)N(CCc2ccccc2)c2ccccc21 (centres undefined)	21µM	0	18µM	0
NC(=O)c1nc(Nc2ccccc2)sc1NC(=O)c1ccccc1Br	?	0	20.6µM	0
CCn1cc(C(=O)NCc2ccc3c(c2)OCO3)c(=O)c2cc(S(=O)(=O)N(C)C)ccc21	?	0	18µM	0
Cc1ccc(-n2ncc3c(NCCc4ccccc4)ncnc32)cc1C	?	28.2µM	?	0
CC1(C)OC(c2ccccc2)=C/C(=C/C=Nc2ccccc2)O1	23µM	0	?	0
COc1ccc(CCC(=O)NCC(=O)OCc2ccccc2)cc1	0	0	0	-
CN(C)c1nc(SCC(=O)Nc2ccc(Cl)c(Cl)c2)nc(N2CCOCC2)n1	0	-	23.1µM	?
SMILES	TDP1 cell CPT	ClpP mod	DT40 TDP1 no CPT	TDP1 block
CC1=C(C(=O)OC2CCCC2)C(c2c(Cl)cccc2Cl)CC(=O)N1 (centres undefined)	?	0	26µM	0
Cc1nc2ccccc2c(=O)n1NC(=O)c1c(O)c2ccccc2n(C)c1=O	-	-	-	0
O=C(NCc1ccccc1)c1cc(C2COCCN2S(=O)(=O)c2ccccc2)on1 (centres undefined)	0	0	0	-
Cc1nn(Cc2ccc([N+](=O)[O-])cc2)c(=O)n1N(C)c1ncc(C(F)(F)F)cc1Cl	?	0	11µM	0
CCOc1ccc(-n2c(C)c(C(=O)OC)c3cc(O)ccc32)cc1	0	-	?	-
CN(CC(=O)NC(=O)NC1CCCCC1)CC(=O)Nc1ccc(OC(F)(F)F)cc1	?	0	?	0
COc1cc(CNC(=O)c2cc3n(n2)CCCN(Cc2ccc(C)cc2)C3=O)cc(OC)c1OC	?	0	?	0
COc1ccc(NC(=O)C2Cc3c(-c4ccccc4Oc4ccccc4)ccnc3O2)cc1OC (centres undefined)	9.2µM	0	16µM	-
Nc1cc(N)nc(SCC(=O)NCCC2=CCCCC2)n1	0	0	0	0
COc1ccc(-n2c(N)cc(=O)nc2SCC(=O)NC2CCCCC2)cc1	0	0	0	-
Cc1ccc2c(c1)c1ncnc(N3CCN(c4ccccc4)CC3)c1n2C	20.6µM	31.6µM	?	0
O=C(CCN1CCC2CCC(C2)C1)c1ccccc1 (centres undefined)	2.6µM	0	2.6µM	-
COc1ccc(-c2noc(CSc3nnc(Cc4ccccc4)n3-c3ccc(F)cc3)n2)cc1	?	0	16µM	0
Cc1ccccc1CNC(=O)c1ccc2nc(SCc3ccc(F)cc3)n(C)c2c1	?	0	?	0
CN(C(=O)c1ccc2c(c1)N(Cc1cccc(Cl)c1)C(=O)c1ccccc1S2(=O)=O)C1CCCCC1	21µM	0	?	0
O=C1CN(C(=O)COc2ccc(Cl)cc2Cl)C(c2ccccc2)c2cc(F)ccc2N1 (centres undefined)	16µM	0	?	0
C/C=C/C(=O)C[C@H]1CC[C@@H](C)[C@@H](CCO)O1	-	-	-	0
CCCNc1nc2ccccc2n2c(C)nnc12	?	0	?	-
CSc1ncccc1C(=O)Nc1cc(Cl)ccc1N1CCOCC1	?	0	?	0
O=C(Cn1cc(S(=O)(=O)N2CCN(c3ccccc3F)CC2)c2ccccc2c1=O)Nc1ccc(F)cc1Cl	0	0	0	0
CCN(CC)CCNC(=O)c1cn(CCOC)c(=O)c2c1c1ccccc1n2C	?	0	?	0
CCc1ccc(NC(=O)N2CCN(Cc3cc(=O)n4nc(-c5ccccc5OC)sc4n3)CC2)cc1	?	0	15µM	0
CCc1cccc(CC)c1-n1c(SCC(=O)N2CCc3ccccc3C2)nnc1-c1cccnc1	18µM	0	23µM	0
COC(=O)c1ccsc1NC(=O)CSc1nnnn1-c1ccccc1SC	11µM	0	?	0
CCOC(=O)c1cccc(NC(=O)C2CCN(c3nnc(C)c4c(C)n(-c5ccccc5)nc34)CC2)c1	0	0	0	0
COc1cccc(-c2ccnc(-n3ncc(C(=O)N(C)CCc4ccccn4)c3C)n2)c1	0	-	0	-
CCCCC1CCC(C(=O)N2CC(=O)Nc3ccc(Br)cc3C2c2ccc(F)cc2)CC1 (centres undefined)	23µM	0	13µM	0
CC1CCCCN1C(=O)COC(=O)/C=C/c1ccc2ccccc2n1 (centres undefined)	?	0	?	0
